According to ChEMBL document CHEMBL3988442, “University of Dundee, Small-Polar-MMV Screening Library” (2021):
Screen size: about 38,000 compounds; about 1,200 (3.2%) showed an effect of 50% or more. The median lay at about -58%. This excerpt belongs to a sample that is enriched for strong results.

Each compound was assayed on Plasmodium falciparum (assay: Calibr Malaria Delayed Death Assay SOP). Settings: concentration 4.99e-06 (unit not given; other assays of the set use mol/L).
Type: functional, organism-based
Design: scale not given: in the data most compounds retested in dose-response had high values

**Q.** How did the “Percent Effect” value turn out when `CC(C)[C@H](N)c1nnc(SCC(=O)Nc2ccc(Br)cc2)o1.Cl` was run?
**A.** -137.1%

**Q.** How did the “Percent Effect” value turn out when `CC(C)(C)n1cc(C2=CCN(CCc3ccccc3)CC2)cn1` was run?
**A.** 67.25%

**Q.** `CCn1nnc2c1C(COC)CN(C(=O)Cc1ccccn1)C2` (configuration not stated) was tested. Which “Percent Effect” value did it give?
**A.** -16.62%

**Q.** For `CC(C)c1nccc(CN2CCC(c3nc4ccccc4n3C)CC2)n1`, which “Percent Effect” value is on record?
**A.** -101.6%

**Q.** How did the “Percent Effect” value turn out when `CN1CCN(Cc2ccc(F)cc2)Cc2cccnc21` was run?
**A.** -11.04%

**Q.** How did the “Percent Effect” value turn out when `CCc1c(C)nc2ccccc2c1N1CCC(NC(C)=O)CC1` was run?
**A.** 21.66%

**Q.** Which “Percent Effect” value does the source give for `CC1CCCN(Cc2ccc(CNC(=O)NCc3ccon3)cc2)C1` (configuration not stated) here?
**A.** -178.1%

**Q.** With `COc1c[nH]c(C(=O)Nc2nc(C)cs2)cc1=O` as the compound, how does the “Percent Effect” value read?
**A.** -242.4%

**Q.** For `Cc1ccccc1CNc1ccccc1OCC(=O)N1CCOCC1`, which “Percent Effect” value is on record?
**A.** 13.74%

**Q.** `COc1cc(CN(CCCN(C)C)Cc2ccccn2)cc2c1OCO2.O=C(O)CC(O)(CC(=O)O)C(=O)O` was tested. Which “Percent Effect” value did it give?
**A.** 79.66%

**Q.** Which “Percent Effect” value does the source give for `CN1CCNC(=O)C1CC(=O)NCCc1cnn(-c2ccccc2)c1` (configuration not stated) here?
**A.** -54.63%

**Q.** Which “Percent Effect” value does the source give for `COc1ccccc1CN1CCCC(n2cccn2)C1` (configuration not stated) here?
**A.** 31.44%

**Q.** For `O=C(Cc1cccs1)N1CCn2cc(Cn3cccn3)nc2C1.O=C(O)C(F)(F)F`, which “Percent Effect” value is on record?
**A.** -86.13%

**Q.** Which “Percent Effect” value does the source give for `Cc1cc(CN(C)C2CCCN(c3cccnn3)C2)no1` (configuration not stated) here?
**A.** -12.48%

**Q.** For `Clc1ccc(OCCNC2(c3ccc(Br)cc3)CCOCC2)cc1`, which “Percent Effect” value is on record?
**A.** 8.374%

**Q.** Which “Percent Effect” value does the source give for `O=C(CCN1CCCC(CO)(CC2CC2)C1)NCc1cccc(Cl)c1` (configuration not stated) here?
**A.** 79.46%

**Q.** `CC(C)c1cc(NC(=O)c2ccc(C(=O)NC(C)(C)C)cc2)[nH]n1` was tested. Which “Percent Effect” value did it give?
**A.** 62.94%

**Q.** `CCc1ccc(OCCn2cccn2)cc1` was tested. Which “Percent Effect” value did it give?
**A.** -75.63%

**Q.** With `CC(=O)NC1CCN(c2c(C#N)cnc3c(C)cc(F)cc23)CC1` as the compound, how does the “Percent Effect” value read?
**A.** 7.696%

**Q.** With `Cc1ncc(C(=O)N2CCCC(n3cccn3)C2)s1` (configuration not stated) as the compound, how does the “Percent Effect” value read?
**A.** -29.56%

**Q.** With `Cc1cccc(CN2CCc3ncnc(N4CCN(C)CC4)c3CC2)n1.O=C(O)C(F)(F)F.O=C(O)C(F)(F)F` as the compound, how does the “Percent Effect” value read?
**A.** -236.1%

**Q.** With `CCCn1ccnc1CN1CCC(O)(CN2CCCCC2)C1` (configuration not stated) as the compound, how does the “Percent Effect” value read?
**A.** 17.5%

**Q.** For `CC(c1ccc(F)cc1F)N1CCN(CCN2CCCC2=O)CC1` (configuration not stated), which “Percent Effect” value is on record?
**A.** -15.63%

**Q.** `OC(CNC1CCOCC1)c1ccc(Cl)c(F)c1` (configuration not stated) was tested. Which “Percent Effect” value did it give?
**A.** 49.48%

**Q.** `Cc1ccnc(CC(C)N(C)c2cc(C3CCNCC3)nc(C)n2)c1` (configuration not stated) was tested. Which “Percent Effect” value did it give?
**A.** -104.4%

**Q.** How did the “Percent Effect” value turn out when `COc1ccc2c(ccn2CC(=O)NC[C@@H]2CCCN3CCCC[C@H]23)c1` was run?
**A.** -61.04%

**Q.** Which “Percent Effect” value does the source give for `Cc1cnc(NC(=O)C(C)Oc2ccc3c(c2)OCO3)s1` (configuration not stated) here?
**A.** -125.5%

**Q.** With `O=C(O)C(F)(F)F.O=C(O)C(F)(F)F.O=C(O)C(F)(F)F.O=C(O)C(F)(F)F.c1ccc(CN2CCC3(CC2)CCN(Cc2cccnc2)C3)nc1` as the compound, how does the “Percent Effect” value read?
**A.** 17.02%

**Q.** `COc1ccc2ccccc2c1CNCC1CCS(=O)(=O)C1.Cl` (configuration not stated) was tested. Which “Percent Effect” value did it give?
**A.** 66.1%

**Q.** For `CN(C)CCNC(=O)c1nc2c(s1)CCCN2C(=O)C1CC1.O=C(O)C(F)(F)F`, which “Percent Effect” value is on record?
**A.** 21.8%

**Q.** Which “Percent Effect” value does the source give for `CN(Cc1ccccc1)CC(C)(C)NC(=O)c1ccon1` here?
**A.** -38.2%

**Q.** Which “Percent Effect” value does the source give for `CC1CCN(C(=O)c2ccc(N(C)Cc3cnn(C)c3)nc2)CC1` here?
**A.** -165.6%

**Q.** How did the “Percent Effect” value turn out when `CC(C)(O)CN1CCN(C(=O)c2cccn2Cc2ccccc2)CC1` was run?
**A.** -70.89%

**Q.** With `Cn1c(C2CC2)nc2c1CCN(CCOc1ccccc1C#N)C2` as the compound, how does the “Percent Effect” value read?
**A.** -3.674%

**Q.** With `O=C(CCCn1cncn1)NC1CCc2nccn2C1` (configuration not stated) as the compound, how does the “Percent Effect” value read?
**A.** -11.39%

**Q.** How did the “Percent Effect” value turn out when `CC(C)c1ccc(CN2C(=O)C3(CCNCC3)Nc3ccccc32)cc1` was run?
**A.** 81.43%

**Q.** `Cn1cc(CN2CCC(CCC(=O)NCc3ccc(F)cc3)CC2)cn1` was tested. Which “Percent Effect” value did it give?
**A.** -110.1%

**Q.** With `CC1CN(C)c2ccccc2CN1C(=O)c1cc(C#N)cn1C` (configuration not stated) as the compound, how does the “Percent Effect” value read?
**A.** -35.84%

**Q.** With `Cc1ccoc1C(=O)N1C[C@@H](OCC2CCOCC2)[C@H]2OCCC[C@H]21` as the compound, how does the “Percent Effect” value read?
**A.** 0.5559%

**Q.** For `CO[C@H]1CNC[C@@H]1NC(=O)c1cc(C)nc2c(C)c(C)ccc12`, which “Percent Effect” value is on record?
**A.** -1.359%

**Q.** Which “Percent Effect” value does the source give for `CCc1ccsc1C(=O)NC(C#N)CC(C)C` (configuration not stated) here?
**A.** -81.49%

**Q.** For `CN(C(=O)Cn1nc(-c2ccc(Cl)cc2)ccc1=O)C1CCS(=O)(=O)C1` (configuration not stated), which “Percent Effect” value is on record?
**A.** 1.296%

**Q.** How did the “Percent Effect” value turn out when `CC(C)(C)OC(=O)NC1CCCN(Cc2cccs2)C1` (configuration not stated) was run?
**A.** 25.55%

**Q.** Which “Percent Effect” value does the source give for `CCCc1cnc(C)nc1N1CCC(Cc2ccc(CO)cc2)C1` (configuration not stated) here?
**A.** -3.438%

**Q.** `O=C(O)C(F)(F)F.O=C(O)C(F)(F)F.c1cc2nc(C3CCN(CC4CC4)CC3)nn2cc1N1CCCC1` was tested. Which “Percent Effect” value did it give?
**A.** -27.34%

**Q.** How did the “Percent Effect” value turn out when `Cc1cc(CN(C)C2CCCN(Cc3noc(C)n3)C2)no1` (configuration not stated) was run?
**A.** -96.62%

**Q.** How did the “Percent Effect” value turn out when `C1CCN(CCOC2CCNCC2)CC1` was run?
**A.** -37.31%

**Q.** How did the “Percent Effect” value turn out when `CCc1nn(C)c(Cl)c1CN1CCCC2(CC1)CN(C)C(=O)O2` (configuration not stated) was run?
**A.** -46.66%

**Q.** `CCc1[nH]c2c(CNc3nc(C)cc(NC)n3)cc(C)cc2c1C` was tested. Which “Percent Effect” value did it give?
**A.** 88.9%

**Q.** For `Cc1ccc(CNC2CC3(CCN(CCO)CC3)c3ccccc32)s1.O=C(O)C(F)(F)F.O=C(O)C(F)(F)F` (configuration not stated), which “Percent Effect” value is on record?
**A.** 84.71%

**Q.** For `Cc1nc(NC2CCS(=O)(=O)CC2)cc(C2CCCNC2)n1` (configuration not stated), which “Percent Effect” value is on record?
**A.** -36.14%

**Q.** For `Cc1n[nH]c(C)c1CNCC(O)c1ccc(F)c(F)c1` (configuration not stated), which “Percent Effect” value is on record?
**A.** 14.72%

**Q.** With `Cc1cc(CNCC2(O)CCOCC2)ccc1F` as the compound, how does the “Percent Effect” value read?
**A.** 16.95%

**Q.** With `Cc1cc2ccccc2n1CCC(=O)N1CCCC(O)(CN(C)C)CC1` (configuration not stated) as the compound, how does the “Percent Effect” value read?
**A.** 54.68%

**Q.** With `O=C(NC1CCCN(CCCc2ccccc2)C1)c1ccc(Cl)s1` (configuration not stated) as the compound, how does the “Percent Effect” value read?
**A.** 59.33%

**Q.** How did the “Percent Effect” value turn out when `Cn1c(N)c2c(=O)n(C)c(-c3ccc(Cl)cc3Cl)cc2c(C#N)c1=O` was run?
**A.** 5.212%

**Q.** How did the “Percent Effect” value turn out when `Cc1cc(NCCc2nc(C)cs2)nc(-c2cccnc2)n1` was run?
**A.** -152.4%

**Q.** How did the “Percent Effect” value turn out when `Cc1cccc(NC(=O)C(C)Oc2ccc3c(c2)OCO3)n1` (configuration not stated) was run?
**A.** -110.7%

**Q.** `O=C(C1CC1)N1CCC2(CC1)COCCN2Cc1ccc(F)cc1.O=C(O)C(F)(F)F` was tested. Which “Percent Effect” value did it give?
**A.** -44.57%

**Q.** How did the “Percent Effect” value turn out when `CCN1Cc2nc(OC)c(CNC(=O)C3CCCN(C)C3)cc2C1=O` (configuration not stated) was run?
**A.** -47.23%

**Q.** How did the “Percent Effect” value turn out when `O=C(NCc1nnnn1-c1ccccc1)c1ccc(C2CCCO2)s1` (configuration not stated) was run?
**A.** -146%

**Q.** `O=C(O)C(F)(F)F.O=c1cccnn1CC1CN(CC2CCCC2)Cc2nccn2C1` (configuration not stated) was tested. Which “Percent Effect” value did it give?
**A.** -25.12%

**Q.** For `CCC(NCc1ccccc1C)c1ccccc1OCC(=O)NC` (configuration not stated), which “Percent Effect” value is on record?
**A.** 78.75%

**Q.** How did the “Percent Effect” value turn out when `Fc1ccc(OCCCNC2=NCCN2)cc1.I` was run?
**A.** 3.475%

**Q.** How did the “Percent Effect” value turn out when `Cc1nc(CCN)cc(N2CCOc3ccc(Cl)cc3C2)n1` was run?
**A.** 34.3%

**Q.** `COc1ccc(NC(=O)CCN2CC=C(c3cnn(C)c3)CC2)c(C)c1` was tested. Which “Percent Effect” value did it give?
**A.** -34.98%

**Q.** `O=C(N1CCCC(n2cncn2)C1)C1(c2ccc(Cl)cc2)CCC1` (configuration not stated) was tested. Which “Percent Effect” value did it give?
**A.** -26.48%

**Q.** How did the “Percent Effect” value turn out when `OC[C@@H]1CCCN1c1nccc(-c2c[nH]nc2-c2ccncc2)n1` was run?
**A.** 66.81%

**Q.** With `CCCc1cncnc1N1CCC2(CCC(=O)N(C3CCCC3)C2)CC1` as the compound, how does the “Percent Effect” value read?
**A.** 27.32%

**Q.** `Cc1cccc(NC(=O)c2sc(C)nc2C)n1` was tested. Which “Percent Effect” value did it give?
**A.** -70.67%

**Q.** `O=C(O)C(F)(F)F.O=C(c1c[nH]cn1)N1CCC(F)(F)C2(CCN(c3ncccn3)C2)C1` (configuration not stated) was tested. Which “Percent Effect” value did it give?
**A.** -29.78%

**Q.** `O=S1(=O)c2cccnc2OC(COc2ccccc2)CN1CC1CC1` (configuration not stated) was tested. Which “Percent Effect” value did it give?
**A.** -105.2%
